Experimental data reported in the supplement of paper PMC13380429.

System: Vero E6 infected with SARS-CoV-2
Assay: inhibition of SARS-CoV-2 cytopathic effect; higher = more antiviral protection, active = above 15
Conditions: 48 h

Measured: inhibition of SARS-CoV-2 cytopathic effect

C[C@H](Cc1ccc(OCC(=O)O)cc1)NC[C@H](O)c1cccc(Cl)c1
inactive: 1 nM -1% | 8.33 nM 0.79% | 100 nM 2.24% | 833.33 nM 0.59% | 10000 nM 0.72%

O=C1c2c(O)cc(O)cc2O[C@H](c2cc(O)c(O)c(O)c2)[C@H]1O [dihydromyricetin]
inactive: 1 nM 2.39% | 8.33 nM 3.54% | 100 nM 1.66% | 833.33 nM 1.69% | 10000 nM -1.52%

OC[C@@H](O)[C@H]1O[C@@H]2O[C@H](C(Cl)(Cl)Cl)O[C@@H]2[C@H]1O [chloralose]
inactive: 1 nM 1.75% | 8.33 nM 3.01% | 100 nM 2.94% | 833.33 nM -0.88% | 10000 nM -0.85%

C=CCN1CC[C@]23c4c5ccc(O)c4O[C@H]2/C(=N/NC(=O)c2ccccc2)CC[C@@]3(O)[C@H]1C5 [naloxone-benzoylhydrazone]
inactive: 1 nM -0.04% | 8.33 nM 0.97% | 100 nM 0.75% | 833.33 nM 5.45% | 10000 nM 0.69%

CCC(=O)OCC(=O)[C@@]1(OC(=O)CC)[C@H](C)C[C@H]2[C@H]3[C@H]([C@@H](O)C[C@@]21C)[C@@]1(C)C=CC(=O)C=C1C[C@H]3Cl [alclometasone-dipropionate]
inactive: 1 nM 3% | 8.33 nM 0.48% | 100 nM 1.16% | 833.33 nM 1.07% | 10000 nM -2.92%

C[C@@]1(O)[C@H](O)[C@@H](CO)O[C@H]1n1cnc2c(NC3CCCC3)nc(Cl)nc21
inactive: 1 nM 1.63% | 8.33 nM 2.06% | 100 nM 1.32% | 833.33 nM 0.53% | 10000 nM -0.13%
